From PubChem
aSyn rescue = inhibitors of alpha-synuclein toxicity in yeast. Yeast expressing alpha-synuclein, growth rescue, BacTiter-Glo, 24 h. Potency, µM (top dose mostly 46.1 µM), for inactives: at the highest dose growth rescue (activation), most hits filed as activators. 370,000 compounds, 0.14% hits. AID 652106; note: % of control where 0% means no effect; nearly all actives have a fitted effect of over 65% in size
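Screening used galactose-induced yeast with toxic alpha-synuclein levels, exposed to compound for 24 hr at 30 deg C. Cell growth, read with BacTiter-Glo luminescence, gave the measured signal.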
FUS suppressor = FUS proteinopathy suppression in yeast; S. cerevisiae FUS-expressing, growth rescue, OD600, 24 h; Potency, µM (doses to about 76.6 µM), most hits filed as activators; 390,000 compounds, 0.24% hits; AID 1347120;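 note: plate controls were DMSO vehicle for no effect and reference control for full effect; nearly all actives have a fitted effect of over 55% in size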
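Yeast expressing FUS under galactose induction, OD 0.005 in 2% galactose medium; compounds in a dilution series, 24 h at 30C. Growth rescue by absorbance at 600 nm; CP55940 positive control, DMSO negative.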
TDP43 rescue = rescues yeast growth from TDP-43 toxicity; 410,000 compounds, 1.8% hits; TDP-43 expressing yeast growth rescue, BacTiter-Glo, 24 h; Potency, µM (series often up to 46.1 µM), without a hit: top-dose growth rescue (activation), most hits filed as activators; note: % of control where 0% means no effect; nearly all actives have a fitted effect of over 50% in size
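Yeast expressing TDP-43 (pregrown in raffinose, seeded at OD600=0.02 in galactose medium) exposed to compounds 24 hr at 30 deg C. Growth read by BacTiter-Glo luminescence; rescue of toxicity appears as increased signal.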
Abeta yeast res = A-beta toxicity reversal in yeast; yeast expressing A-beta42, growth rescue, OD600, 48 h; response scale: 0% DMSO, 100% iron-clioquinol control; Potency, µM (top dose mostly 46.1 µM), usual class: activators; 410,000 compounds, 0.063% hits; AID 1347071; note: nearly all actives have a fitted effect of over 55% in size
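Yeast A-beta toxicity model in growth medium with pinned compounds, 48 h at 30 C; growth read as absorbance at 600 nm. Normalized to FeCl3/clioquinol equimolar mix (positive) and DMSO (negative).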
Mito fusion act = mitochondrial division inhibition or fusion activation | S. cerevisiae fusion-defective mutant growth rescue, CellTiterGlo 48 h | Potency, µM (highest dose often 46.1 µM), without a hit: at the top dose growth rescue (activation), usual class: activators | 320,000 compounds, 0.23% hits | AID 485298; note: % of control where 0% means no effect; nearly all actives have a fitted effect of over 45% in size
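Compounds are tested for their ability to restore growth of mitochondrial fusion-defective yeast strains at non-permissive 37C in YPEG medium over 48 hours. Viability is quantified by luciferase luminescence.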
* hit, by the source's call; i = inactive; ? = inconclusive; · = not tested or not shown; [ ] = remark or other dose. Most compounds without a hit are left out; they make up all but 2.2% or so of the library. Calls come from the whole dose curve; as a rule, active = well fitted curve in the direction sought with a large enough effect; inconclusive = small, poorly fitted or top-dose-only effect, or another doubt; inactive = no such curve, though single readings can be large; an effect the other way counts as inactive or inconclusive. Potency is the fitted concentration of half-maximal effect.

SMILES	aSyn rescue	FUS suppressor	TDP43 rescue	Abeta yeast res	Mito fusion act
Cc1ccc(-n2ncc3c(NC4CCCC4)ncnc32)cc1	·	i	1.26µM*	i	·
CSc1ccc(C2C(C#N)=C(N)Oc3c2ccc(=O)c2c(C)oc(C)c32)cc1 (stereo not drawn)	?	22.4µM*	-31.1%	i	1.9%
CC(C)CN=C(NS(=O)(=O)c1ccccc1)C(Cl)(Cl)Cl	15.2%	?	11.2µM*	i	?
O=C(c1ccc2c(c1)N(Cc1ccc(F)cc1)C(=O)c1ccccc1S2=O)N1CCC(Cc2ccccc2)CC1 (stereo not drawn)	·	?	10.5%	i	·
c1ccc2nc(N3CCN(Cc4ccc5c(c4)OCO5)CC3)cnc2c1	1.7%	i	6.4%	i	1.1%
CCN1C(=O)[C@H]2[C@@H](c3ccc(-c4ccc(C(C)=O)cc4)c(OC)c3)N3CCCC[C@@]3(C(=O)OC)[C@H]2C1=O	?	?	14.1µM*	i	·
COc1ccc(-c2nnc(SCC(=O)NCc3ccccc3)nc2-c2ccc(OC)c(OC)c2)cc1OC	·	?	13.0%	i	·
COc1ccc(Nc2nc(Cl)nc(Nc3ccc(OC)cc3OC)n2)c(OC)c1	-3.2%	i	5.2%	i	4.0%
Cc1cc(C)c(OCC(=O)Nc2cccc(-c3nc4ncccc4o3)c2)c(Br)c1	·	i	23.6%	i	·
COc1ccc(C2=C(N3CCN(c4cccc(C)c4)C(C)C3)c3ccccc3C2=O)cc1 (stereo not drawn)	·	?	-3.3%	i	·
Cc1cccc(N2CCN(C(=O)COc3ccc4c(c3)CCC4)CC2)c1C	8.2%	·	19.6%	i	10.1%
Cc1ccc(Nc2nc(-c3sc(C)nc3C)cs2)cc1	-2.5%	i	20µM*	i	-4.7%
C/C(CCC12CC3CC(CC(C3)C1)C2)=N\NC(N)=S	-17.5%	i	18.9%	i	2.3%
CCOC(=O)C1CCN(C2=NC(=O)/C(=C/c3ccc(Cl)cc3)S2)CC1	5.7%	i	20µM*	i	-6.3%
COc1ccc(S(=O)(=O)N2CCCCC2)cc1NC(=S)Nc1cccc(Cl)c1C	0.9%	2.82µM*	-6.3%	i	3.6%
C=CCn1cccc(C(=O)Nc2ccc(Cl)cc2)c1=O	2.0%	i	10µM*	i	?
COc1ccc(C2(c3ccc(OC)cc3)NC(=O)N(CC(=O)NC3(C#N)CCCCC3)C2=O)cc1	1.0%[1.84 µM]	14.1µM*	-5.3%	i	-2.0%
Cc1nc2ccc(Oc3ccccc3)cc2s1	-0.9%	i	28.1%	i	-0.3%
COc1ccc2c(c1)C(=NO)c1cc(OC)ccc1-2	-5.0%	i	11.2µM*	i	-8.1%
Nc1c(-c2nc(-c3cccs3)no2)nnn1-c1cccc(Cl)c1	·	i	11.0%	i	·
Cc1ccc(S(=O)(=O)N(C)CC(=O)O/N=C(\N)c2cccnc2)cc1	1.5%	·	13.4%	i	·
Cc1nc(Nc2cccc(Cl)c2)c2oc3ccccc3c2n1	-23.3%	i	15.8µM*	i	18.7%
Cc1cccc(N2CCN(C(=O)c3cccn4c(=O)c5cc(Cl)ccc5nc34)CC2C)c1 (stereo not drawn)	·	i	7.2%	i	·
CN(CCCc1cnc[nH]1)C(=S)NCCCN(Cc1ccc(Cl)cc1)c1ccc(Br)cn1	-18.8%	·	·	·	·
O=c1c2ccccc2nc(/C=C/c2ccc(Cl)cc2)n1CCO	5.1%	i	11.2µM*	i	25.6%
SMILES	aSyn rescue	FUS suppressor	TDP43 rescue	Abeta yeast res	Mito fusion act
CCOc1ccccc1CNC(=O)Cn1nc(C)c2nn(-c3ccc(Cl)cc3)c(C)c2c1=O	·	i	-6.5%	i	·
COc1ccc(Cl)cc1NC(=O)Cn1cc(S(=O)(=O)Cc2cccc(Cl)c2)c2ccccc21	·	i	14.5%	i	·
Cc1cccc(Nc2ncnc3onc(-c4ccc(F)cc4)c23)c1C	-0.9%	?	14.1µM*	i	17.0%
Cc1ccc2nc(NC(=O)CSc3nccn3Cc3ccccc3)sc2c1	?	i	?	?	·
COC(=O)c1ccc2nc(-c3ccc(OC)c(OC)c3)c(Cc3ccc(C)cc3)n2c1	6.4%	i	22.4µM*	i	·
O=C(C1CCCN1S(=O)(=O)c1ccc([N+](=O)[O-])cc1)N1CCN(c2ccccc2)CC1 (stereo not drawn)	·	i	·	·	·
Cc1ccccc1C1CCC2(CCC(=O)N2CC[C@@H](O)c2ccccc2)CC1 (stereo partly drawn)	·	i	·	·	·
CN(C)c1ccc(NC(=S)OC2CCC23CCC(c2ccccc2)CC3)cc1 (stereo not drawn)	·	i	·	·	·
Cc1nn(-c2ccccc2)c2c1N(CCCC(=O)NC(C)c1ccccc1)C(=O)CS2 (stereo not drawn)	·	i	2.6%	i	·
CCOc1ccc2c3c(c(=O)oc2c1OCC)CCCC3	-2.3%	i	22.4µM*	i	0.5%
CCn1c(/C=C/c2ccccc2C)nc2ccccc2c1=O	-1.9%	i	28.8%	i	2.0%
CN(C)c1ccc(/C=C2\SC(N3CCCCC3)=NC2=O)cc1	-0.4%	i	22.4µM*	i	-5.1%
O=C(NNc1ccc(F)cc1F)c1cccs1	4.8%	·	·	·	·
COc1cc(-c2cnc3c(NC=O)cc(-c4cccc(C(F)(F)F)c4)cn23)cc(OC)c1OC	10.9%	?	0.0%	i	·
COc1ccc(OC)c(-c2csc(NC(=O)Cn3[nH]c(=O)c4ccccc4c3=O)n2)c1	-2.6%	39.8µM*	-20.1%	i	9.4%
CCCCCSc1nc2sc3c(c2c(=O)n1-c1ccccc1)CCN(C(C)=O)C3	·	i	?	i	·
CCOC(=O)c1c(-c2ccccc2)csc1NC(=O)c1nc(S(=O)(=O)CC)ncc1Cl	·	i	3.98µM*	i	·
CCOc1ccc(NC(=O)c2c(NCc3sccc3C)sc3c2CCCCC3)cc1	·	i	-10.7%	i	·
NC(=S)N/N=C/C=C/c1ccccc1	4.6%	i	10µM*	i	-7.7%
Cc1cccc(-c2nc(CCNC(=O)c3ccccc3Br)cs2)c1	·	i	12.6µM*	i	·
CC1CCN(c2cc(C#N)c(C#N)cc2[N+](=O)[O-])CC1	-14.8%	i	4.8%	i	-3.5%
Cc1c(Cl)cccc1NC(=S)NCCc1ccc(C(F)(F)F)cc1	-1.2%	i	14.1µM*	?	-3.3%
Nc1[nH]c(C(=O)c2ccccc2)c(-c2cccnc2)c1C(=O)NCCc1c[nH]c2ccccc12	·	i	·	·	·
CCOc1ccccc1NC(C)C(=O)Nc1cc(C(F)(F)F)ccc1N1CCOCC1 (stereo not drawn)	13.4%	·	12.6µM*	i	?
COc1ccc(-c2cc(C(=O)N3CCN(c4ncccn4)CC3)c3ccccc3n2)cc1	-12.4%	i	12.6µM*	i	14.5%
COc1ccccc1C(=O)N1CCN(c2nc3cc(C)cc(C)c3cc2C#N)CC1	26.3%	i	11.2µM*	i	·
Cc1nn(-c2ccccc2)c2c1N(CCCC(=O)NCc1ccc(OC(C)C)cc1)C(=O)CS2	·	i	28.2µM*	i	·
